# According to PubChem BioAssay (NCI):
# The panel holds about 83,000 compounds, 20% with a hit somewhere; the sample as a whole holds those more often.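 Note: values are percent growth. 100 is the growth of untreated cells, values between 100 and 0 indicate rising inhibition; between -100 and 0 indicates cell death.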 Unmarked numbers belong to inactive results. Active and inactive are the calls of the source. How the source made its calls: active means growth percent below 10; inactive means the rest.
# Test system: COLO 205 colon
# Experiment: NCI-60 one-dose screen, 48 h (100 = growth as untreated, 0 = no growth, -100 = all killed)
# Conditions: 10 µM unless noted
row,SMILES,growth
1,COc1ccccc1NCc1cccn1Cc1ccc(F)cc1,110%
2,CCN1CCN(Cc2ccc(C(=O)Nc3ccc(C)c(Oc4ccc(-c5[nH]nc6ncnc(N)c56)cc4)c3)cc2C(F)(F)F)CC1,56.7%
3,CCOC(=O)c1c(NC(=O)c2ccccc2C(F)(F)F)sc2c1CCC(=O)C2,56.7%
4,CN1CCN(c2ccc(/C=N/n3cnc4oc(-c5ccccc5)cc4c3=N)cc2)CC1,63.5%
5,Cn1ccnc1C(=O)/C=C/c1ccc(CNC(=O)c2ccc(S(F)(F)(F)(F)F)cc2)cc1,41.8%
6,COc1ccc(NC2=C(Cl)C(=O)c3nc(C)ccc3C2=O)cc1OC,108%
7,CCc1nn2c(C)cc(C)nc2c1Cc1ccc(/C=C/CN2CCN(CCOCCOCCN3CCN(C/C=C/c4ccc(Cc5c(CC)nn6c(C)cc(C)nc56)cc4)CC3)CC2)cc1,-48.5% (active)
8,COc1c(N2CC3CCCNC3C2)c(F)cc2c(=O)c(C(=O)N/N=C/c3c[nH]c4ccccc34)cn(C3CC3)c12 (stereo not given),107%
9,CC(=O)c1nnn(-c2c(C(=O)n3nc(C)cc3C)sc(=S)n2-c2ccccc2)c1C,108%
10,CCCCc1nc(/C=N/Nc2nc(Nc3ccccc3)nc(Nc3ccc(S(N)(=O)=O)cc3)n2)c(Cl)[nH]1,72%
11,O=C(CNc1nc(-c2cccc([N+](=O)[O-])c2)cs1)Nc1cccc(Cl)c1,112%
12,O=C(CSc1nnc(-c2ccc(Cl)cc2)n1-c1ccccc1)Nc1ccc(Br)cc1,51.9%
13,Cn1ccnc1C(=O)/C=C/c1ccc(NC(=O)c2c(F)c(F)c(F)c(F)c2F)cc1,124%
14,CNC(=O)c1cc(N2CCc3cc(NC(=O)Nc4ccc(Cl)c(C(F)(F)F)c4)ccc32)ccn1,58%
15,COc1c(N2CC3CCCNC3C2)c(F)cc2c(=O)c(C(=O)N/N=C/c3ccccc3)cn(C3CC3)c12 (stereo not given),97.5%
16,C[C@H](CCC(=O)NCc1ccc(C(=O)Nc2ccccc2N)cc1)[C@H]1CC[C@H]2[C@@H]3[C@@H](O)C[C@@H]4C[C@H](O)CC[C@]4(C)[C@H]3CC[C@]12C,65.2%
17,COc1c(N2CC3CCCNC3C2)c(F)cc2c(=O)c(C(=O)N/N=C/c3ccc4c(c3)OCO4)cn(C3CC3)c12 (stereo not given),85.5%
18,O=S(=O)(NCCCNc1nccc(-n2cnc3ccccc32)n1)c1ccc(C(F)(F)F)cc1,96.4%
19,C=CCn1c(SCC(=O)Nc2ccc(C(=O)/C=C/c3cc(OC)c(OC)c(OC)c3)cc2)nnc1-c1c[nH]c2ccccc12,73.1%
20,Brc1ccccc1/C=N/Nc1nc(N/N=C/c2ccccc2Br)nc(N2CCOCC2)n1,86.1%
21,COc1ccc(-c2cc(-c3ccc(Cl)cc3)c(C#N)c(=O)n2Cc2ccc(C(=O)O)cc2)cc1,109%
22,CS(=O)(=O)Nc1cc(-c2ccc3ncc(C#N)c(NCc4cccc(F)c4)c3c2)cnc1Cl,-45.9% (active)
23,COc1ccc(NC(=O)Nc2ccc3c(ccn3C(=O)c3cccc(F)c3)c2)cc1,104%
24,O=C(CNc1nc(-c2cccc([N+](=O)[O-])c2)cs1)Nc1cccc([N+](=O)[O-])c1,-30.8% (active)
25,O=C(/C=C/c1ccc(F)cc1)c1ccc(O)cc1,112%
